# Results filed as inconclusive are left out. A number with no mark means an inactive call. Activity calls are given as the source filed them. Calls come from the whole dose curve; as a rule, active = well fitted cell-killing curve with a large enough effect in the repeat runs; inconclusive = weak or mixed curves; inactive = flat fitted curve, though single readings scatter. Positions of bridges follow the written chain, without caps; N, C: chain ends. Non-standard residues stand in square brackets, D forms with d. Residues, ends and D or L forms follow the SMILES beside them. hArg = N=C(N)NCCCC[C@H](N)C(=O)O; Mpa = O=C(O)CCS
# Test: qHTS RealTime-Glo MT Cell Viability Assay in HepG2 cells - 16 hour (AID 1224885); note: nearly all actives have a fitted effect of over 50% in size
# Settings: RealTime-Glo luminescence; series mostly up to 76.8 µM
# Description: U.S. Tox21 Program National Center for Advancing Translational Sciences [NCATS] NIH Chemical Genomics Center [NCGC] U.S. Environmental Protection Agency [EPA] National Institutes of Environmental Health Sciences [NIEHS] National Toxicology Program [NTP] U.S. Food and Drug Administration [FDA] Tox21 Assay Overview: Measure of cell viability is critical in the cell-base assay. Analysis of cell viability is necessary for the characterization of cell responses to cytotoxic drugs and environmental stress. A RealTime-Glo MT Cell Viability Assay to monitor cell viability in real time of continues cell culture during 40 hours of compound treatment was used to screen Tox21 10K library compounds in HepG2 cells. The RealTime-Glo MT Cell Viability Assay is a nonlytic, homogeneous, bioluminescent method to measure cell viability in real time using a simple, plate-based method. The assay involves adding NanoLuc luciferase and a cell-permeant prosubstrate to cells in culture. Viable cells reduce the proprietary prosubstrate to generate a substrate for NanoLuc luciferase. This substrate diffuses from cells into the surrounding culture medium, where it is rapidly used by the NanoLuc Enzyme to produce a luminescent signal. The signal correlates with the number of viable cells, making the assay well suited for cytotoxicity studies.
# Tox21 Assay Protocol Summary: The mixture of HepG2 cell suspension and reagents were dispensed at 600cells/6 ul/well in 1536-well tissue culture treated black solid bottom plates using a Multidrop dispenser. After the assay plates were incubated at a 37 C/5% CO2 incubator for 5 hours, 23 nL of compounds dissolved in DMSO, positive and negative controls was transferred to the assay plate by a pintool work station. The plates were incubated at 37 C for 40 hours. The luminescence intensity were measured at 0h, 8h, 16h, 24h, 32h and 40h time points using ViewLux plate reader during compound treatment.
# % is set by controls: 0 for no effect and ±100 for the full control effect.
SMILES,outcome,"activity change, negative = cytotoxic"
Cc1ccc(C(C)NC(=O)[C@@H](NC(=O)OC(C)C)C(C)C)cc1 (stereo not given in full),inactive,
CCOCCOCC,inactive,
Cn1nnc2c(C(N)=O)ncn2c1=O,inactive,
O=C[O][Al]([O]C=O)[O]C=O,inactive,
CC(C)C[C@@H]1[C@H](c2ccccc2)OC(=O)N1CCCN1CCCCCC1,inactive,
O=C(O)c1cc2ccccc2nc1C(=O)O,inactive,
OC[C@H]1O[C@@H](O[C@@H]2[C@@H](CO)O[C@](O)(CO)[C@H]2O)[C@H](O)[C@@H](O)[C@H]1O,inactive,
C=CCOC(=O)CCCCCC,inactive,
CC(=O)CCC1=C(C)CCCC1(C)C,inactive,
CO[C@@]1(NC(=O)Cc2cccs2)C(=O)N2C(C(=O)O)=C(COC(N)=O)CS[C@@H]21,inactive,
CC(C)(CO)C(O)C(=O)NCCCO (stereo not given),inactive,
O=Cc1ccccc1Cl,inactive,
NC(=O)[C@@H]1CSSCCC(=O)N[C@@H](CCCCN=C(N)N)C(=O)NCC(=O)N[C@@H](CC(=O)O)C(=O)N[C@@H](Cc2c[nH]c3ccccc23)C(=O)N2CCC[C@H]2C(=O)N1 ([Mpa][hArg]GDWPC-NH2; disulfide 1-7),inactive,
COc1cc2c(cc1OC)C(=O)C(CC1CCN(Cc3ccccc3)CC1)C2 (stereo not given),inactive,
CCCC(=O)OCCC(C)CCC=C(C)C (stereo not given),inactive,
CCCCCCCCCCCCCCCCCC#N,inactive,
O=C(O)CONC(=O)c1ccccc1,inactive,
CCCCCCCCCCOC(C)=O,inactive,
c1ccc2cnccc2c1,inactive,
CO/N=C(/C(=O)N[C@@H]1C(=O)N2C(C(=O)[O-])=C(C[n+]3ccn4ncccc43)CS[C@H]12)c1nsc(N)n1,inactive,

SMILES,outcome,"activity change, negative = cytotoxic"
COC(=O)CCCCC(=O)O,inactive,
C[Si]1(C)O[Si](C)(C)O[Si](C)(C)O[Si](C)(C)O[Si](C)(C)O1,inactive,
c1ccc2c(CC3=NCCN3)cccc2c1,inactive,
C=CCSSCCC,inactive,
CCOC(CN1CCN(CC(C)C(=O)c2ccccc2)CC1)c1ccccc1 (stereo not given),,0.651% [at 15.8 µM]
CCO[Si](CC)(OCC)OCC,inactive,
O=NN(CCCl)C(=O)NC1CCCCC1,inactive,
CN(C)CCOC(=O)C(c1ccccc1)C1(O)CCCC1 (stereo not given),inactive,
c1ccc(B(c2ccccc2)c2ccccc2)cc1,inactive,
C[C@@H](O)C(=O)O,inactive,
NCC1(Cc2noc(=O)[nH]2)CCCCC1,inactive,
CCn1cc(C(=O)O)c(=O)c2cnc(N3CCCC3)nc21,,2.96% [at 6.97 µM]
CCC(C(=O)OCCN1CCOC(c2ccccc2)C1C)c1ccccc1 (stereo not given),inactive,
CCCSSCCC,inactive,
CCC(C)C(C)=O (stereo not given),inactive,
CC1(C)Cc2cccc(N)c2O1,inactive,
CC(C)[C@H]1CC[C@H](C)C[C@@H]1O,inactive,
Cc1ncc([N+](=O)[O-])n1CC(C)O (stereo not given),inactive,
Cc1c(Cl)cccc1Cl,inactive,
CCN1CCCC1CN (stereo not given),inactive,

# Source: PubChem BioAssay (Tox21)
